Sfp inh – blocks B. subtilis Sfp PPTase activity; Q9F4F7; Biochemical Sfp PPTase activity, qHTS; Potency, µM, most hits filed as inhibitors; 310,000 compounds, 3.5% hits; AID 1490;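 further: the enzyme is Sfp with the accession as filed and its product quenches rhodamine fluorescence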
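Compounds were incubated with enzyme (final 15 nM) for 15 min at room temperature before substrate addition started the reaction. Fluorescence at 525 nm excitation, 598 nm emission was recorded immediately and after 30 minutes.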
HP1b binding inh – inhibitors of HP1-beta chromodomain binding to methylated histone tails; AlphaScreen HP1-beta / biotin-H3K9me3 peptide binding; AID 540317; P83916; 390,000 compounds, 0.56% hits; Potency, µM (highest dose often 114 µM), usual class: inhibitors; further: nearly all actives have a fitted effect of over 70% in size
Target sequence (P83916 whole entry, looked up): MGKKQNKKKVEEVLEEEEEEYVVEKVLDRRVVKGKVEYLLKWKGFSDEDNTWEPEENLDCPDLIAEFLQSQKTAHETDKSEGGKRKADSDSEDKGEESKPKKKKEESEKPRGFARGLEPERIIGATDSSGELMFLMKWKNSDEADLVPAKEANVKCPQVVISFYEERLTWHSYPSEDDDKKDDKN
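AlphaScreen: HP1-beta (50 nM) preformed 30 min with biotin-H3(1-18)K9me3 peptide (50 nM) in PBS pH 7.4, 0.01% Tween-20. Compound added for 30 min at RT, then streptavidin donor/nickel chelate acceptor beads (10 ug/mL) for 30 min.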
BAZ2B block – BAZ2B (human) inhibition. Potency, µM (doses to about 114 µM), most hits filed as inhibitors. 360,000 compounds, 4.4% hits. AlphaScreen BAZ2B-H3K14Ac peptide displacement. Q9UIF8; further: nearly all actives have a fitted effect of over 60% in size
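BAZ2B (50 nM) with biotin-H3(5-23)K14Ac peptide (50 nM) in PBS pH 7.4, 0.01% Tween-20, preformed 30 min, then compound 30 min at room temperature; top concentration 110uM. AlphaScreen streptavidin donor/nickel chelate acceptor beads (10 ug/mL final), 20 min dark, signal read.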
JMJD2A Tudor – inhibitors of human JMJD2A Tudor domain | AlphaScreen JMJD2A-Tudor / H3K4me3 peptide binding | O75164 | 390,000 compounds, 4.4% hits | Potency, µM (doses to about 114 µM), usual class: inhibitors; further: nearly all actives have a fitted effect of over 50% in size
G9a block – inhibitors of human histone lysine methyltransferase G9a; Q96KQ7; G9a H3K9 monomethylation, AlphaScreen, 2 h; Potency, µM (titrated, usually from 102 µM), hits mostly inhibitors; 350,000 compounds, 8.8% hits; AID 504332; further: nearly all actives have a fitted effect of over 75% in size
Target sequence (Q96KQ7 913-1193 limits assumed): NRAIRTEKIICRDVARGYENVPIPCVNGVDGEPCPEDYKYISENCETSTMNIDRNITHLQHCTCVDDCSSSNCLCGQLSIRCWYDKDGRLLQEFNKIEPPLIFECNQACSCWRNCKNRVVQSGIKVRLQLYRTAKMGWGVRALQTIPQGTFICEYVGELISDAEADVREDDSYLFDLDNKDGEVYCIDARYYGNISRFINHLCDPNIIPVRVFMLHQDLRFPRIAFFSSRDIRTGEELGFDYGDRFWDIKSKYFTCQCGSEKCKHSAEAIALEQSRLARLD
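AlphaScreen detection with an anti-monomethyl H3K9 antibody quantified product after a 2 h room-temperature reaction containing 500 nM biotinylated H3K9 peptide, 20 µM SAM and 20 nM enzyme, which had been preincubated 15 min with compound.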
Hits are given with their value; n = inactive; u = inconclusive; x = no result shown; ! = not active in a repeat; [ ] = dose if it differs, or a comment. Rows were chosen to be rich in hits. Some 12% of all compounds tested hit in one or more screens of this group. The call rests on the fitted dose curve; in most records, active means well fitted curve in the direction sought with a large enough effect; inconclusive means small, poorly fitted or top-dose-only effect, or another doubt; inactive means no such curve, though single readings can be large; an effect the other way counts as inactive or inconclusive.

SMILES	Sfp inh	HP1b binding inh	BAZ2B block	JMJD2A Tudor	G9a block
COC(=O)c1ccccc1NC(=O)Cn1c(CCC(=O)O)ccc1-c1ccc(C)cc1	x	n	u	u	u
COc1ccc(-c2csc(NC(=O)CSCC(=O)Nc3cc(C)on3)n2)cc1OC	x	n	n	n	40µM
CCOC(=O)c1csc(-n2nc(C)cc2C(F)(F)F)n1	n	n	n	n	n
COc1ccccc1NC(=O)Cn1c(=O)n(CC(=O)NCc2ccccc2Cl)c(=O)c2sccc21	x	n	n	n	n
Cc1cc2c(cc1C)[n+](C)cn2CC(O)COCc1ccccc1 (centres undefined)	n	n	n	u	5.62µM
Fc1ccc(Br)cc1C1C=C(c2cccnc2)Nc2ncnn21 (centres undefined)	n	n	n	u	44.7µM
Cc1cccc(-c2nc(S(=O)(=O)c3ccc(F)cc3)c(N3CCN(c4ccccc4)CC3)o2)c1	x	n	u	u	n
Cc1cccc(C)c1OCC(O)CN1CCN(c2ccccc2)CC1 (centres undefined)	n	n	u	n	71µM
CCn1c2ccccc2c2cc(NC(=O)CSc3nnc(C4CC4)n3Cc3ccco3)ccc21	n	n	n	n	10µM
Cc1cc2c(cc1S(=O)(=O)CCC(=O)N(C)Cc1ccccc1)OCC(=O)N2	n	u	13µM!	20µM!	11µM
CCCN(CCC)C(=O)Cn1nnc2sc(-c3ccccc3)cc2c1=O	x	n	u	n	12.6µM
Cc1ccc(CNC(=O)C2c3ccccc3C(=O)N(C)C2c2c[nH]c3ccccc23)o1 (centres undefined)	50.1µM	n	u	n	u
COc1ccc(-c2csc(NC(=O)CSCc3c(C)noc3C)n2)cc1OC	n	n	u	n	x
O=C(CC1C(=O)NCCN1Cc1ccccc1C(F)(F)F)NC1CCCCC1 (centres undefined)	n	n	n	n	40µM
Nn1cnnc1N/N=C\c1ccc(-c2ccccc2[N+](=O)[O-])o1	45µM	n	u	u	35µM
CC(C)Oc1ccc(C(=O)Nc2nnc(C3=COCCO3)o2)cc1	x	n	u	u	n
O=C(/C=C/c1cccc(C(F)(F)F)c1)NNC(=O)c1ccncc1	x	n	n	n	n
CCC(C)N1CCN(S(=O)(=O)Cc2ccccc2)CC1 (centres undefined)	n	n	n	n	n
Cc1cc(=O)[nH]c(N/N=C/c2c(O)n(-c3ccccc3)c(=O)c3ccccc23)n1	n	n	40µM	u	u
CCOc1ccc2nc(N(CCCN(C)C)C(=O)c3ccc(S(=O)(=O)N4CCc5ccccc5C4)cc3)sc2c1	n	n	n	n	x
Cc1cc(C(F)(F)F)nc(SCCN2CCCCC2)c1C#N	n	n	n	n	n
Oc1ccccc1/C=N/n1c(COc2ccccc2)n[nH]c1=S	u	u	n	79µM	2.5µM
CC1CCN(C(=O)CSc2nnc3ccc(-c4cccnc4)nn23)CC1	x	n	n	n	n
Cc1csc(=O)n1CC(=O)OCC(=O)c1c(N)n(CC(C)C)c(=O)n(C)c1=O	x	n	n	n	u
CC(C)Oc1ccc(C(CCN)C2CCCCC2)cc1 (centres undefined)	u	79µM	50µM	22µM	16µM
SMILES	Sfp inh	HP1b binding inh	BAZ2B block	JMJD2A Tudor	G9a block
Cc1nc2ccc(NC(=O)c3cccs3)cc2s1	n	n	n	n	n
COc1ccc(C(=O)NNC(=O)Cc2nc3nc(C)cc(C)n3n2)cc1	n	n	n	n	0.35µM
CCc1cccc(OCCOCCN2CCCC2)c1	n	u	79µM	10µM	10µM
CN(Cc1ccccc1)c1nc2c(c(=O)[nH]c(=O)n2C)n1C	n	n	n	n	n
COc1ccc(S(=O)(=O)N2CCN(Cc3cccc(F)c3)CC2)cc1	x	u	x	3.2µM	x
CC(C)(C)C1CCCCC1NC(=O)c1ccncc1 (centres undefined)	n	n	n	n	n
Cc1sc(N/N=C/c2cc([N+](=O)[O-])ccc2O)nc1-c1ccccc1	n	n	n	22.4µM	n
C=CCOc1ccccc1CNCCCN1CCOCC1	n	n	n	n	n
COc1ccccc1CNC(=O)c1ccc2c(c1)N(Cc1cccc(C)c1)C(=O)c1ccccc1S2(=O)=O	x	n	n	n	n
CCOc1ccc(Cl)cc1CNCCNCCO	n	n	n	n	x
COc1ccccc1CCNC(=O)c1cc2c(=O)n3cccc(C)c3nc2n1C	x	n	n	n	n
Cc1cc(C)n2nc(C(=O)NNC(=O)c3ccc(Cl)cc3)nc2n1	u	n	89µM	n	u
CC(=O)Nc1ccc(NC(=O)CCCCCN2C(=O)c3ccccc3C2=O)cc1	n	n	n	n	n
CC(C)c1ccc(N2C(=O)CC(Sc3nc4ccccc4o3)C2=O)cc1 (centres undefined)	u	n	n	n	45µM
CC(=O)[C@@H]1[C@@H](C(=O)c2ccc(C)cc2)[C@]2(C(=O)Nc3ccccc32)[C@H]2C=Cc3cc(F)ccc3N12	4µM	n	u	u	u

Screens: PubChem, National Center for Advancing Translational Sciences (NCATS)
